Measurements as given in PubChem BioAssay (Tox21).
Records with an inconclusive call do not appear. Active and inactive are the calls of the source. Unless noted, calls come from the whole dose curve; as a rule, active = well fitted curve in the direction sought with a large enough effect in the repeat runs; inconclusive = weak or mixed curves; inactive = no such curve, though single readings can be large; an effect the other way counts as inactive or inconclusive.

Assays:
[1] = qHTS assay for small molecules that induce genotoxicity in human embryonic kidney cells expressing luciferase-tagged ATAD5 (AID 651632); note: nearly all actives have a fitted effect of over 15% in size
Outline: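 Concentration-response screen for ATAD5 upregulation in HEK293T luciferase reporter cells; 16 hr treatment at 37C, then luminescence after 30 min with Amplite at room temperature.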

[2] = qHTS assay for small molecule agonists of the p53 signaling pathway - cell viability (AID 651633; calls by dose curve;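 note: p53RE-bla HCT reporter cells with a stable beta-lactamase p53 reporter; series mostly up to about 83 µM; nearly all actives have a fitted effect of over 30% in size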)
Outline: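 p53RE-bla cells, seeded at 4,000 per well and rested 5 h at 37 C/5% CO2, received compounds in DMSO for 16 h at 37 C. CellTiter-Glo was then added, and luminescence was read after 30 min at room temperature to gauge cytotoxicity.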

[3] = qHTS assay for small molecules that induce genotoxicity in human embryonic kidney cells expressing luciferase-tagged ATAD5 - cell viability (AID 651634; calls by dose curve; note: nearly all actives have a fitted effect of over 25% in size)
Outline: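 15.5 hr compound or vehicle exposure of HEK293T cells expressing luciferase-tagged ATAD5 at 37C; live-cell protease activity is read by fluorescence after 30 min of CellTiter-Fluor.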

[4] = qHTS assay for small molecule disruptors of the mitochondrial membrane potential - cell viability (AID 720634; calls by dose curve;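 note: human HepG2 liver cancer cells; series mostly up to about 83 µM; nearly all actives have a fitted effect of over 20% in size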)
Outline: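 In this qHTS format, HepG2 cells plated overnight were pinned with compound, incubated 1 hr, and assayed for ATP luminescence with CellTiter-Glo after m-MPI dye addition.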

[5] = qHTS assay to test for compound auto fluorescence at 590 nm (red) in HepG2 cells (AID 720674)
Outline: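 Rose Bengal sodium served as the red fluorophore standard. HepG2 monolayers (overnight attachment, MEM with 10% FBS) were exposed to test compounds for 1 hr at 37 C and read at Ex 540/Em 590 nm.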

[6] = qHTS assay to test for compound auto fluorescence at 460 nm (blue) in HEK293 cells (AID 720678)
Outline: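 Auto fluorescence in the blue band was quantified as triamterene equivalency. HEK293 cells were seeded at 2,000/well, dosed after a 4-5 hr attachment, and kept overnight at 37C before the 405/460 nm reading.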

[7] = qHTS assay to test for compound auto fluorescence at 590 nm (red) in HEK293 cells (AID 720679)
Outline: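 Autofluorescence equivalency to Rose Bengal sodium, 540/590nm, in HEK293 cells exposed overnight to 23 nL compound per well.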

[8] = qHTS assay to test for compound auto fluorescence at 535 nm (green) in HEK293 cells (AID 720680)
[9] = qHTS assay to test for compound auto fluorescence at 460 nm (blue) in HEK293 cell free culture (AID 720681)
Outline: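 Test compounds were pinned into cell-free culture medium (DMEM with 10% FBS) and fluorescence was read directly at Ex/Em 405/460 nm. Signals were expressed as fluorescence equivalents of triamterene, with DMSO vehicle as control.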

[10] = qHTS assay to test for compound auto fluorescence at 535 nm (green) in HEK293 cell free culture (AID 720682)
Outline: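 Steps: dispense DMEM/10% FBS into empty wells; pin in compound or DMSO; measure fluorescence at 485/535 nm. Values are fluorescein equivalents.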

[11] = qHTS assay to test for compound auto fluorescence at 590 nm (red) in HEK293 cell free culture (AID 720683)
Outline: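 Tox21 10K library compounds were pinned into cell-free DMEM with 10% FBS and fluorescence was read at excitation 540 nm. Activity is expressed as Rose Bengal sodium equivalency.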

[12] = qHTS assay to test for compound auto fluorescence at 590 nm (red) in HepG2 cell free culture (AID 720684)
Outline: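 Ex 540 / Em 590 nm read of compound in cell-free MEM (10% FBS). Rose Bengal sodium reference.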

[13] = qHTS assay to test for compound auto fluorescence at 460 nm (blue) in HepG2 cell free culture (AID 720685)
Outline: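 Cell-free plates of MEM plus 10% FBS received 23 nL compound or DMSO vehicle; blue-channel (405/460 nm) intensity scored against triamterene as reference fluorophore.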

[14] = qHTS assay to test for compound auto fluorescence at 535 nm (green) in HepG2 cell free culture (AID 720686)
[15] = qHTS assay to test for compound auto fluorescence at 460 nm (blue) in HepG2 cells (AID 720687)
Outline: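 Cells (2,000/well in MEM with 10% FBS) attached overnight at 37 C, then were exposed to compound or DMSO for 1 hr at 37 C, 5% CO2. Fluorescence read at Ex/Em 405/460 nm, expressed as triamterene-equivalent signal.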

[16] = qHTS assay to test for compound auto fluorescence at 535 nm (green) in HepG2 cells (AID 720675)
[17] = target: Glucocorticoid receptor (Homo sapiens) (UniProt P04150); experiment: qHTS assay to identify small molecule agonists of the glucocorticoid receptor (GR) signaling pathway (AID 720691; active = well fitted activation curve with a large enough effect in the signal ratio in the repeat runs, not every such curve was filed as active; the % refers to the signal ratio)
Glucocorticoid receptor (Homo sapiens), sequence (P04150 whole entry, looked up): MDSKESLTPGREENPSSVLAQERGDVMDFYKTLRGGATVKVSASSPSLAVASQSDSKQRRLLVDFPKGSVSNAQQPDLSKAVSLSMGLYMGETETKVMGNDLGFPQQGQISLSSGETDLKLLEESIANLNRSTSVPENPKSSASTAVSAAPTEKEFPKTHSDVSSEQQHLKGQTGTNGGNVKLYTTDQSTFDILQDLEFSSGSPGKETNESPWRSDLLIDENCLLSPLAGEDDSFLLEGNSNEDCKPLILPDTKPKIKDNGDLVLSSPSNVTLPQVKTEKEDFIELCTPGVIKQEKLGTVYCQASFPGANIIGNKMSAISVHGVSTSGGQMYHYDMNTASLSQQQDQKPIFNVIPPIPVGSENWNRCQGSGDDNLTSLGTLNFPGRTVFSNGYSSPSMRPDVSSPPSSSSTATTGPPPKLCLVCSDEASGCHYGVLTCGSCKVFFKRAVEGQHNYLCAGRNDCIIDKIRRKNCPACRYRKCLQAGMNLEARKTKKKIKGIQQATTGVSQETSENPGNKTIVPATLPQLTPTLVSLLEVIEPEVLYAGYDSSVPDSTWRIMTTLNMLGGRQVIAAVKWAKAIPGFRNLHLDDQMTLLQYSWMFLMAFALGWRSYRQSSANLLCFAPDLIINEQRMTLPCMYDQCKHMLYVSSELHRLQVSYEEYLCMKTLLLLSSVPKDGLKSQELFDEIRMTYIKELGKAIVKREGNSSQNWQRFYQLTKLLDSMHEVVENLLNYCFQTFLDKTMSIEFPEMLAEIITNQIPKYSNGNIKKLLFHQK
Outline: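 Measures GR pathway activation through a GRE-beta-lactamase reporter stably integrated in HeLa cells, with 18 h compound treatment at 37 C and fluorescence detection using a FRET substrate.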

[18] = target: Glucocorticoid receptor (Homo sapiens) (UniProt P04150); experiment: qHTS assay to identify small molecule antagonists of the glucocorticoid receptor (GR) signaling pathway (AID 720692; active = well fitted inhibition curve with a large enough effect in the signal ratio in the repeat runs, not every such curve was filed as active; the % refers to the signal ratio)
Outline: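 Tox21 10K library screened in concentration-response for blockade of dexamethasone (5 nM final)-induced GRE-bla reporter activity in HeLa cells; 18 h treatment, fluorescence read.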

[19] = qHTS assay for small molecule disruptors of the mitochondrial membrane potential (AID 720635)
Outline: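 HepG2 cells (2,000/well) attached overnight at 37C, then took compound for 1 hr at 37C, 5% CO2. Mito-MPS dye was added for 30 min; fluorescence was read at 490/535 nm (monomers) and 540/590 nm (aggregates).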

[20] = qHTS assay for small molecule agonists of the p53 signaling pathway (AID 651631; calls by dose curve; note: nearly all actives have a fitted effect of over 15% in size)
Outline: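 HCT-116 p53RE-bla reporter line, 16 h compound treatment at 37 °C, then fluorescence after 2 h with B/G FRET substrate.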

Measured: Potency

C[C@]12CC[C@H]3[C@@H](CC[C@@]45O[C@@H]4C(O)=C(C#N)C[C@]35C)[C@@H]1CC[C@@H]2O
not listed: [16] | [17] | [18] | [19] | [20]
inactive: all other assays above

CC(=O)C=C(C)C
not listed: [2] | [10] | [19] | [20]
inactive: all other assays above

CCC(C)(CC)c1cc(NC(=O)c2c(OC)cccc2OC)on1
not listed: [2] | [17] | [18] | [19] | [20]
inactive: all other assays above

Cc1cccc([N+](=O)[O-])c1
not listed: [16] | [18] | [20]
inactive: all other assays above

CC(C)C#N
not listed: [18] | [20]
inactive: all other assays above

Cc1ccc(N)cc1Cl
not listed: [10] | [17] | [18] | [20]
inactive: all other assays above

CN(C)[C@@H]1C(=O)C(C(N)=O)=C(O)[C@@]2(O)C(=O)C3=C(O)c4c(O)cccc4[C@@](C)(O)[C@H]3C[C@@H]12
not listed: [1] | [16] | [19]
inactive: all other assays above

CC(C#N)CCC#N (stereo not given)
not listed: [4] | [10] | [18] | [19]
inactive: all other assays above
